Laboratory results reported in PubChem BioAssay (EPA / NIEHS).
Records with an inconclusive call do not appear. Active and inactive are the calls of the source. The calls were made as follows, unless noted: active = hit-call score of the fitted dose curve at least 0.9, where 1 is the maximum; inactive = score below 0.9.

How the values were obtained:
[1] = ATG_XTT_Cytotoxicity: Cytotoxicity Assessment in the Attagene TRANS-FACTORIAL HepG2 Assay (AID 2283584; active = hit-call score of the fitted dose curve at least 0.9, where 1 is the maximum)
Summary of the method: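 Transfect HepG2 with GAL4-UAS reporter units, dose compound, incubate 24 h, then measure viable cell number by XTT. Fit concentration response against DMSO baseline.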

[2] = read-out: matrix metalloproteinase-10 (MMP10), MMP10 (gene 4319); test: LTEA_HepaRG_MMP10: Life Technologies and Expression Analysis (LTEA) Assay for matrix metalloproteinase-10 (MMP10) using HepaRG (AID 2283517); details: mRNA level, 48 h; actives raise or lower the signal
Summary of the method: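 In differentiated HepaRG cultures kept in 0.5% DMSO, test chemicals act for 48 h over an eight-point range with a top dose of 100 uM. Expression is then quantified by TaqMan RT-PCR against ACTB, GAPDH and POLR2A.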

MYC, MYC (gene 4609) = test: LTEA_HepaRG_MYC: Life Technologies and Expression Analysis (LTEA) Assay for MYC using HepaRG (AID 2283518); details: mRNA level, 48 h; actives raise or lower the signal
Summary of the method: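 Cells are thawed, plated and cultured 48 h, then treated for 48 h with test chemicals (eight half-log concentrations from 100 uM, 0.5% DMSO vehicle). RNA is isolated and MYC expression quantified by qRT-PCR against three housekeeping genes.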

[3] = read-out: Paternally Expressed 10 (PEG10), PEG10 (gene 23089); test: LTEA_HepaRG_PEG10: Life Technologies and Expression Analysis (LTEA) Assay for Paternally Expressed 10 (PEG10) using HepaRG (AID 2283520); details: mRNA level, 48 h; actives raise or lower the signal;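 as to AC50: differentiated HepaRG human liver cells in serum-free induction medium with 0.5% DMSO; PEG10 transcript by qRT-PCR normalised to ACTB GAPDH and POLR2A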
Summary of the method: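 qRT-PCR read-out: PEG10 mRNA normalised to three housekeeping genes, fitted bidirectionally against 0.5% DMSO vehicle. HepaRG cells received test chemicals for 48 h in serum-free induction medium, 8 points, top 100 uM, half-log steps.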

[4] = read-out: Nuclear factor NF-kappa-B p105 subunit (Homo sapiens) (UniProt P19838); test: LTEA_HepaRG_NFKB1: Life Technologies and Expression Analysis (LTEA) Assay for Nuclear Factor Kappa B Subunit 1 (NFKB1) using HepaRG (AID 2283521); details: mRNA level, 48 h; actives raise or lower the signal
Summary of the method: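 NFKB1 transcript was measured by TaqMan qRT-PCR on Fluidigm arrays, normalised to three housekeeping genes and fitted in both directions against 0.5% DMSO. HepaRG cells were dosed in duplicate for 48 h in serum-free induction medium, eight half-log steps from 100 uM.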

[5] = read-out: Phosphatase and tensin (PTEN), PTEN (gene 5728); test: LTEA_HepaRG_PTEN: Life Technologies and Expression Analysis (LTEA) Assay for Phosphatase and tensin (PTEN) using HepaRG (AID 2283523); details: mRNA level, 48 h; actives raise or lower the signal
Summary of the method: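 Expression of PTEN is quantified in the human liver line HepaRG following two days of dosing (top concentration 100 uM, half-log dilutions, 0.5% DMSO). Values derive from bidirectional curve fitting relative to DMSO controls.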

[6] = read-out: solute carrier (SLC22A1), SLC22A1 (gene 6580); test: LTEA_HepaRG_SLC22A1: Life Technologies and Expression Analysis (LTEA) Assay for solute carrier (SLC22A1) using HepaRG (AID 2283524); details: mRNA level, 48 h; actives raise or lower the signal;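 as to AC50: differentiated human HepaRG liver cells in serum-free induction medium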
Summary of the method: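 Transcript induction or suppression of SLC22A1 in human HepaRG cultures is scored after 48 h chemical treatment, with DMSO (0.5%) as baseline for bidirectional fitting. Concentrations span eight half-log points topping at 100 uM.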

[7] = read-out: Nuclear factor erythroid 2-related factor 2 (Homo sapiens) (UniProt Q16236); test: LTEA_HepaRG_NFE2L2: Life Technologies and Expression Analysis (LTEA) Assay for Nuclear factor erythroid 2-related factor 2 (NFE2L2) Transcription Factor using HepaRG (AID 2283527); details: mRNA level, 48 h; actives raise or lower the signal
Summary of the method: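 Human liver HepaRG line treated in duplicate for 48 h with an eight-point series topping at 100 uM. Gene expression of NFE2L2 by qRT-PCR, bidirectionally fitted against the vehicle control.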

[8] = read-out: succinate dehydrogenase complex iron sulfur subunit B (SDHB), SDHB (gene 6390); test: LTEA_HepaRG_SDHB: Life Technologies and Expression Analysis (LTEA) Assay for succinate dehydrogenase complex iron sulfur subunit B (SDHB) using HepaRG (AID 2283528); details: mRNA level, 48 h; actives raise or lower the signal
Summary of the method: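 SDHB transcript level read by TaqMan qRT-PCR, housekeeping-normalised (ACTB, GAPDH, POLR2A), after 48 h chemical treatment of plated HepaRG cells; eight concentrations top 100 uM, half-log steps, 0.5% DMSO, duplicates; fitted both directions against DMSO.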

[9] = read-out: Signal transducer and activator of transcription 3 (Homo sapiens) (UniProt P40763); test: LTEA_HepaRG_STAT3: Life Technologies and Expression Analysis (LTEA) Assay for Signal transducer and activator of transcription (STAT3) using HepaRG (AID 2283529); details: mRNA level, 48 h; actives raise or lower the signal
Summary of the method: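 In this transcriptional endpoint, HepaRG cultures receive test chemicals at up to 100 uM for 48 h, tested in duplicate. STAT3 mRNA is normalized to ACTB, GAPDH and POLR2A.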

[10] = read-out: sulfotransferase 2A1 (SULT2A1), SULT2A1 (gene 6822); test: LTEA_HepaRG_SULT2A1: Life Technologies and Expression Analysis (LTEA) Assay for sulfotransferase 2A1 (SULT2A1) using HepaRG (AID 2283531); details: mRNA level, 48 h; actives raise or lower the signal
Summary of the method: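 Cells were plated and cultured 48 h, switched to serum-free induction medium, then dosed in duplicate for 48 h (8 concentrations, max 100 uM). RNA was isolated and SULT2A1 expression measured by qRT-PCR; gain or loss of signal fitted relative to DMSO.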

[11] = read-out: Transforming Growth Factor (TGFB1), TGFB1 (gene 7040); test: LTEA_HepaRG_TGFB1: Life Technologies and Expression Analysis (LTEA) Assay for Transforming Growth Factor (TGFB1) Transporter using HepaRG (AID 2283533); details: mRNA level, 48 h; actives raise or lower the signal
Summary of the method: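 Expression change of TGFB1 in human HepaRG cells is measured after a 48 h chemical exposure, up to 100 uM in 0.5% DMSO vehicle. Curves are fitted in both directions relative to the DMSO baseline.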

TIMP1, TIMP1 (gene 7076) = test: LTEA_HepaRG_TIMP1: Life Technologies and Expression Analysis (LTEA) Assay for TIMP1 using HepaRG (AID 2283534); details: mRNA level, 48 h; actives raise or lower the signal
Summary of the method: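 We dosed human liver HepaRG cultures for 48 hours with up to 100 uM test chemical and measured TIMP1 expression by qRT-PCR. Activity in either direction is fitted relative to the 0.5% DMSO vehicle.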

[12] = read-out: Tumor necrosis factor receptor 1 (TNFRSF1A), TNFRSF1A (gene 7132); test: LTEA_HepaRG_TNFRSF1A: Life Technologies and Expression Analysis (LTEA) Assay for Tumor necrosis factor receptor 1 (TNFRSF1A) using HepaRG (AID 2283535); details: mRNA level, 48 h; actives raise or lower the signal
Summary of the method: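 Expression of TNFRSF1A in human HepaRG liver cells was measured by qRT-PCR 48 h after chemical dosing (maximum 100 uM). Bidirectional curve fitting used 0.5% DMSO as baseline.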

[13] = read-out: Thyroid Hormone Responsive (THRSP), THRSP (gene 7069); test: LTEA_HepaRG_THRSP: Life Technologies and Expression Analysis (LTEA) Assay for Thyroid Hormone Responsive (THRSP) using HepaRG (AID 2283536); details: mRNA level, 48 h; actives raise or lower the signal
Summary of the method: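 Cell model: human HepaRG, approx. 100,000 cells/well, 0.5% DMSO vehicle. Exposure lasts 48 h; phenobarbital 1 mM serves as induction positive control. Gene expression is measured by qRT-PCR against three endogenous control genes.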

[14] = read-out: UDP glucuronosyltransferase (UGT1A6), UGT1A6 (gene 54578); test: LTEA_HepaRG_UGT1A6: Life Technologies and Expression Analysis (LTEA) Assay for UDP glucuronosyltransferase (UGT1A6) using HepaRG (AID 2283539); details: mRNA level, 48 h; actives raise or lower the signal
Summary of the method: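 Endpoint is UGT1A6 transcript induction or loss in a human liver cell line, quantified by TaqMan qRT-PCR 48 h after dosing. Concentrations ran from 100 uM downward in half-log steps in 0.5% DMSO; activity was fitted in both directions versus vehicle.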

[15] = read-out: X-box binding protein 1 (XBP1), XBP1 (gene 7494); test: LTEA_HepaRG_XBP1: Life Technologies and Expression Analysis (LTEA) Assay for X-box binding protein 1 (XBP1) using HepaRG (AID 2283540); details: mRNA level, 48 h; actives raise or lower the signal
Summary of the method: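 Human HepaRG monolayers receive test chemical for 48 h across an eight-point half-log series starting at 100 uM. XBP1 mRNA gain or loss is scored against DMSO by qRT-PCR.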

[16] = read-out: matrix metalloproteinase-3 (MMP3), MMP3 (gene 4314); test: LTEA_HepaRG_MMP3: Life Technologies and Expression Analysis (LTEA) Assay for matrix metalloproteinase-3 (MMP3) using HepaRG (AID 2283519); details: mRNA level, 48 h; actives raise or lower the signal
Summary of the method: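 Human liver HepaRG cultures received chemicals (top concentration 100 uM, 0.5% DMSO) for 48 h in duplicate. MMP3 mRNA induction or loss was then assessed via TaqMan qRT-PCR with housekeeping-gene normalisation.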

Measured: AC50

Sequence of Nuclear factor NF-kappa-B p105 subunit (Homo sapiens) (P19838 whole entry, looked up): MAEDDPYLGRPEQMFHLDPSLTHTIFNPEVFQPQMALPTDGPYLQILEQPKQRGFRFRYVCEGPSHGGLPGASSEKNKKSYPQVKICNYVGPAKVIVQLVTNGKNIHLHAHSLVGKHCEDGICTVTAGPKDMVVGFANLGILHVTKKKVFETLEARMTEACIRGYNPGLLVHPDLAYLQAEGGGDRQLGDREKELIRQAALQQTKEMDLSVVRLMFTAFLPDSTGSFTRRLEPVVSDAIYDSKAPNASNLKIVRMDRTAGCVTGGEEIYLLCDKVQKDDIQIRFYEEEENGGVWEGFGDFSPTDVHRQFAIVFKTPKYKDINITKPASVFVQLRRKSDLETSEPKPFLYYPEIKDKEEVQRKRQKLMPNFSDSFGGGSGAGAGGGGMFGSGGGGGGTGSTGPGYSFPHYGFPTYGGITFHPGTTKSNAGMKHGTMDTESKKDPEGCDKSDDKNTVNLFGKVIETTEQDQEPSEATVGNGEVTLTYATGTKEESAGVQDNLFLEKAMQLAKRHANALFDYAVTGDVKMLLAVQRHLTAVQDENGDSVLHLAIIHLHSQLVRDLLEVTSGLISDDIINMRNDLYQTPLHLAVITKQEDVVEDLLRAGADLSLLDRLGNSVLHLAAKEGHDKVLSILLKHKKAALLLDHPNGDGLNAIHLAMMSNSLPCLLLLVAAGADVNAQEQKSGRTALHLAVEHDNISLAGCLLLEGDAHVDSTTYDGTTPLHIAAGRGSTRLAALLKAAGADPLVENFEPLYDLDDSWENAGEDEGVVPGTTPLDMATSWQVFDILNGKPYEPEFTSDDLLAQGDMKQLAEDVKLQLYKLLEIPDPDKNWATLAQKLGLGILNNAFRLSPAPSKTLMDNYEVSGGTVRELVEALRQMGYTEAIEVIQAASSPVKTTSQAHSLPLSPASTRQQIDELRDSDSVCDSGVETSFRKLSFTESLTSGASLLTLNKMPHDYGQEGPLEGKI
Sequence of Nuclear factor erythroid 2-related factor 2 (Homo sapiens) (Q16236 whole entry, looked up): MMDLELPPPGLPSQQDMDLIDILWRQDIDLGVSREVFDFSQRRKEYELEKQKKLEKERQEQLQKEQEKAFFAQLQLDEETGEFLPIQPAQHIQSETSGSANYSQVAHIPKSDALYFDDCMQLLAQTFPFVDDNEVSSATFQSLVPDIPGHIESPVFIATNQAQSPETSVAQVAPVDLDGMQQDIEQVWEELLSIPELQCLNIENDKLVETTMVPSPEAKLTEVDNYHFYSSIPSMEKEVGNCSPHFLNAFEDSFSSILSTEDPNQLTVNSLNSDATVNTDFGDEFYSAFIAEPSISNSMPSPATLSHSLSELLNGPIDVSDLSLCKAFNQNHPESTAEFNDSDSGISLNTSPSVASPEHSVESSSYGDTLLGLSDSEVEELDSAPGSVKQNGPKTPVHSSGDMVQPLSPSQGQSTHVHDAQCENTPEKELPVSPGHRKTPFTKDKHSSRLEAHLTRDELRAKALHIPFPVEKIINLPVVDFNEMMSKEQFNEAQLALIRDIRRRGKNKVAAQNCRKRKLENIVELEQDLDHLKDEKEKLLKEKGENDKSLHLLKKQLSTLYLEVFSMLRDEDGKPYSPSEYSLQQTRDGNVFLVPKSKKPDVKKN
Sequence of Signal transducer and activator of transcription 3 (Homo sapiens) (P40763 whole entry, looked up): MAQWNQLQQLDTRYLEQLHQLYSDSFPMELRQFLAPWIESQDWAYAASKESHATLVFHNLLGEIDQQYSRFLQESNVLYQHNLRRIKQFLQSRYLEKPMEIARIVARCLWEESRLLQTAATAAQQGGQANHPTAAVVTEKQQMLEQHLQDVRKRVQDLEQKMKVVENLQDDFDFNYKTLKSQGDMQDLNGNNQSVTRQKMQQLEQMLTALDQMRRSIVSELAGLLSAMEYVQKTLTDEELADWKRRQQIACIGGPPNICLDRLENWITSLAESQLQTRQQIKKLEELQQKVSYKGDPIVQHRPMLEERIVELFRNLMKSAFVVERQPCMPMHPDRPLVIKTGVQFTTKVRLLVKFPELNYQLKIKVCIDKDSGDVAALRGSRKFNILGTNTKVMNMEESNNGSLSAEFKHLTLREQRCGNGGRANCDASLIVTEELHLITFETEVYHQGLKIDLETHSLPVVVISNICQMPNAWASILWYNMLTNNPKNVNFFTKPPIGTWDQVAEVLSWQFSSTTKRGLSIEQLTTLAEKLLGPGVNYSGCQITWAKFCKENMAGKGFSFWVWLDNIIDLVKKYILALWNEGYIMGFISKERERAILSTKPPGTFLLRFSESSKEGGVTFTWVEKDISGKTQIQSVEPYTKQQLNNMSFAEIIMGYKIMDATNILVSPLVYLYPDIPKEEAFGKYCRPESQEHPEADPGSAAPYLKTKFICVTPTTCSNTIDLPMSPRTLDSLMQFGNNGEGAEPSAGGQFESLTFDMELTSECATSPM

Cc1ccc(N=Nc2c(O)ccc3ccccc23)c(C)c1
inactive: [1]

N=C(N)c1ccc(OCCCCCOc2ccc(C(=N)N)cc2)cc1
active: [2] 26.1 µM | MYC, MYC (gene 4609) 3.56 µM | [3] 26.6 µM | [4] 29.1 µM | [5] 29.9 µM | [6] 6.6 µM | [7] 10.1 µM | [8] 56.2 µM | [9] 29 µM | [10] 12.6 µM | [11] 69.8 µM | TIMP1, TIMP1 (gene 7076) 43.8 µM | [12] 30.5 µM | [13] 8.04 µM | [14] 37.8 µM | [15] 28.5 µM
inactive: [1]

OCC(CO)(CBr)CBr
not listed: [1]
inactive: all other assays above
